This excerpt belongs to a sample that is enriched for hits.
Marburg entry inh = blocks Marburg virus binding to or entry into cells; Marburg virus pseudotyped entry inhibition, cell reporter; Potency, µM (highest dose often 37.8 µM), without a hit: at the top dose activity change, negative = inhibition, usual class: inhibitors; hit rate 1.8% among 300,000; AID 540276; calls by dose curve; tested in HEK293 cells; further: potency means the concentration at half of the fitted maximal effect; on the % scale 0 is the no-effect control and ±100 the full control effect
LASV entry inh = inhibitors of Lassa virus binding or cell entry; AID 540256; Potency, µM (doses to about 37.9 µM), inactives show at the top dose activity change, negative = inhibition, actives largely listed as inhibitors; Lassa virus pseudotype entry inhibition, cell reporter; hit rate 1.2% among 300,000; calls by dose curve; tested in HEK293 cells; further: potency means the concentration at half of the fitted maximal effect; on the % scale 0 is the no-effect control and ±100 the full control effect; nearly all actives have a fitted effect of over 50% in size
Shiga inhibitor = blocks Shiga toxin action in Vero cells; Vero cells, Shiga toxin protein synthesis inhibition reporter; inhibition, % at 38.7 µM; hit rate 9.2% among 290,000; in the data active means inhibition mostly above about 28%, no sharp cut-off; inactive means mostly below about 43%; further: 0% is about no effect
AMA1-RON2 inh = disrupts binding of P. falciparum AMA1 to RON2. AlphaScreen AMA1-biotinylated RON2 peptide binding. Potency, µM (doses to about 58.2 µM), for inactives: top-dose activity change, negative = inhibition, usual class: inhibitors. hit rate 0.2% among 360,000; active means well fitted inhibition curve with a large enough effect; inconclusive means small, poorly fitted or top-dose-only effect; inactive means no such curve, though single readings can be large or run the other way;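 further: potency means the concentration at half of the fitted maximal effect; 0% = vehicle wells and -100% = peptide control; nearly all actives have a fitted effect of over 45% in size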
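AMA1 (3D7) with his tag at 25 nM final met compounds first, then biotinylated RON2 peptide at 25 nM; detection used donor plus acceptor beads, 10 µg/mL apiece, read by AlphaScreen after 30 min at room temperature.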
Cycloheximide cs = counter-screen hit for Shiga toxin inhibitors, cycloheximide; cell reporter, cycloheximide protein synthesis inhibition counterscreen; max response, %; hit rate 12% among 300,000; AID 2314; in the data active means max response mostly above about 13%, no sharp cut-off; inactive means mostly below about 14%; further: read at 38.3 µM for the half of the compounds with a filed dose; 0% is about no effect
Starred values were filed as active, the others as inactive; u = inconclusive; x = no result shown; + = active, no number; [ ] = dose if it differs, or a comment.

SMILES	Marburg entry inh	LASV entry inh	Shiga inhibitor	AMA1-RON2 inh	Cycloheximide cs
O=C(N/N=C/c1cccs1)c1cc(-c2ccc3ccccc3c2)n[nH]1	u	-20.4%	54.1*	3.1%	39.2*
COc1ccc(-c2nnc(-c3cccs3)o2)cc1OC	-26.7%	0.2%	92.2*	-5.7%	51.2*
O=C(OCc1ccc(Br)cc1)c1cccnc1Cl	2.9%[46.1 µM]	13.2%	72.6	50.7%	26.6*
Cc1nn(-c2ccccc2)cc1/C=N/NC(=O)c1cccs1	x	x	102.3*	-5.2%	44.3*
Cc1ccc2c(C)c(C(=O)Nc3ccc(S(=O)(=O)Nc4onc(C)c4C)cc3)oc2c1	4.7%[46.1 µM]	-10.9%[46.1 µM]	88.6*	-16.6%	55.2*
COc1ccccc1N1CCN(C(CNC(=O)C(=O)NCCc2ccccc2)c2cccnc2)CC1 (stereo not drawn)	x	-27.9%[46.1 µM]	x	x	x
CSc1cccc(NC(=O)c2ccco2)c1	12.2%	14.8%	107.7*	14.1%	30.5*
Cc1nc(-c2ccc(Cl)cc2)sc1CCNC(=O)c1ccco1	x	6.0%[46.1 µM]	x	x	x
CCOC(=O)NN=Cc1ccccc1-c1cc(OC)ccc1OC	-4.0%[14.2 µM]	x	x	x	x
CCCCc1c(C)c2ccc(OC)c(/C(C)=N\O)c2oc1=O	8.9%	-11.4%	35.0	-2.2%	18.8*
CC(C)(CO)CNC(=O)CCc1nnc(Cc2ccc(-c3ccccc3)cc2)o1	-10.2%[46.1 µM]	-27.5%	29.0	4.0%	0.9
COc1ccc(OCCn2cncn2)cc1	9.6%	-10.6%	-17.1	u	-1.6
COc1ccc(-c2nnc3n2N=C(c2c(OC)cccc2OC)CS3)cc1OC	x	x	-8.8	x	-7.1
N#CCC(=O)N/N=C\c1ccccc1OC/C=C/c1ccccc1	x	x	77.4*	46.7%	50.2*
CCn1c(C)nc2cc(C(=O)NNC(=S)Nc3ccc(F)cc3)ccc21	x	x	57.5*	86.6%	31.1*
O=C(c1ccc(Cl)c([N+](=O)[O-])c1)N(Cc1ccc(F)cc1)C1CCS(=O)(=O)C1 (stereo not drawn)	-14.6%	3.6%	-14.8	-1.6%	-1.9
C/C(=N\NC1=NCCN1)c1ccc(Cl)cc1	u	u	13.8	-0.2%	0.7
COc1ccccc1N1CCN(c2nc3ccc(C(=O)c4ccccc4)cc3n3c(C)nnc23)CC1	x	11.4%[46.1 µM]	x	x	x
Cc1coc2c(C)c3oc(=O)c(CCC(=O)N4CCCCC4)c(C)c3cc12	2.4%[46.1 µM]	-9.2%[46.1 µM]	x	x	x
CC(C)NC(=O)c1cc(-c2cccs2)on1	u	u	56.6*	-5.0%	30.6*
Cc1ccc(NC(=O)CN(C)C(=O)CSc2nnc(NC(C)C)s2)cc1	-6.6%	-9.1%	x	-15.8%	x
O=C(NCCO)c1nc2ccccc2s1	7.7%	22.3%	37.1*	-11.6%	16.8
CCCc1ccc2oc(C(=O)N(C)Cc3cnccn3)c(C)c2c1	x	x	-19.2	6.7%	-4.8
Cc1ccc(Cn2c(=S)[nH]c3ccc(N4CCOCC4)cc3c2=O)o1	1.7%	u	27.2	-18.9%	15.6*
O=C(N/N=C/c1cc(Cl)ccc1O)c1ccc(Br)cc1	u	10µM*	-1.9	-14.2%	12.8
SMILES	Marburg entry inh	LASV entry inh	Shiga inhibitor	AMA1-RON2 inh	Cycloheximide cs
CC(=O)c1ccc(NC(=O)c2sc(-n3nc(C)c(CCC(C)C)c3C)nc2C)cc1	-15.9%[46.1 µM]	8.3%[46.1 µM]	x	x	x
C=CCn1c(=O)c2ccccc2n2c(SCc3nnc(-c4ccccc4Br)o3)nnc12	u	-0.1%	-6.3	6.9%	1.2
N#C/C(=C\c1coc2ccc(O)cc2c1=O)C(=O)Nc1nc2ccccc2s1	x	x	86.1*	13.4%	31.6*
Cc1cccnc1NC(=O)c1cccc(S(=O)(=O)N2CCCc3ccccc32)c1	-8.7%	-15.1%	18.9	33.1%	26.3*
Cc1ccc2nc(-c3ccc(NC(=O)CN4CCN(c5ccccn5)CC4)cc3)sc2c1	u	-18.6%	90.2*	9.9%	28.6*
COc1cc(OC)cc(-c2nc3ccccc3c(=O)o2)c1	-1.3%	5.7%	14.4	2.1%	-2.9
CC1(C)CC(NC(=O)c2cc(COc3cccc(C(F)(F)F)c3)on2)CCO1 (stereo not drawn)	x	x	48.1*	5.9%	29.1*
CCOc1ccc(NC(=O)CN2CCN(CC(=O)Nc3ccc(Cl)c(C(F)(F)F)c3)CC2)cc1	u	-22.1%	-10.0	3.6%	2.9
CC(C)(C)NC(=O)C(c1c[nH]c2ccccc12)N(C(=O)Cn1nnc(-c2ccc(F)cc2)n1)c1cccc(O)c1 (stereo not drawn)	11.2µM*	u	-8.7	-5.7%	-1.6
CCCNC(=O)c1n[nH]c2c1CC(C(C)(C)CC)CC2 (stereo not drawn)	x	x	x	-1.1%	x
CC1=C(C(=O)Nc2cccc(Cl)c2)C2(CCCCCC2)OC1=O	x	-10.1%[46.1 µM]	x	x	x
CCCc1ccc2oc(C(=O)N(C)CCn3ccnc3C)c(C)c2c1	x	x	19.7*	5.6%	13.5*
O=[N+]([O-])c1cccc(NC(=S)N2CCc3ccccc32)c1	x	x	58.4*	-3.8%	31.8*
Cc1ccc(C(=O)NCCC2=CCCCC2)cc1S(=O)(=O)N1CCCCC1	u	7.94µM*	x	-4.1%	x
Cc1ccc(OC(=O)c2ccccc2)cc1C	17.3%	u	x	35.8%	x
CCN(CC(=O)NCC(=O)Nc1ccc(Br)cc1C)Cc1ccccc1	-4.6%[46.1 µM]	-2.9%	x	36.2%	x
COc1ccc(C2OC3=C(Nc4cc(C)c(C)cc4N3)C2=O)cc1 (stereo not drawn)	x	x	76.6*	-1.7%	30.0*
Cc1nc(C(C)N(C)Cc2nc(-c3ccc4c(c3)OCO4)no2)c(C)s1 (stereo not drawn)	u	6.7%	44.7	-29.2%	50.6*
CCOC(=O)C1=CCC(c2ccccc2)N(S(=O)(=O)c2ccc(C)cc2)[C@H]1CC (stereo partly drawn)	x	x	x	0.6%	x
C[C@@H]1COc2cccc(NCCO)c2S(=O)(=O)N1	x	4.7%[46.1 µM]	x	x	x
Fc1cccc2sc(N3CCCCC3)nc12	x	x	56.7*	0.3%	53.8*
CC(=O)CC(C)(C)Nc1nc2ccc([N+](=O)[O-])cc2o1	12.0%[46.1 µM]	12.3%[46.1 µM]	48.6	2.0%	12.6
COc1ccc(-c2noc(-c3ccc(NCCc4ccccc4)c([N+](=O)[O-])c3)n2)cc1	12.7%[46.1 µM]	17.8%[46.1 µM]	x	x	x
CC(C)c1ccc(N(C(=O)c2snc(C(N)=O)c2N)C(C(=O)NC2CCCC2)c2ccncc2)cc1 (stereo not drawn)	u	-30.0%[46.1 µM]	27.0	-7.5%	15.2*
CC(C)CC1C(=O)N(Cc2cn(CC3CCCCC3)nn2)CCS(=O)(=O)N1Cc1ccc(-c2ccncc2)cc1 (stereo not drawn)	x	14.1µM*	x	-5.0%	x
Cc1ccc(COc2ccc(/C=N/O)cc2)cc1	u	u	87.3*	-20.0%	43.1*
CC(C)C(=O)N1CCC1(C)C(=O)NCc1ccc(F)cc1Cl (stereo not drawn)	x	x	x	-14.7%	x
CCCCc1ccc(-n2nc3ccc(NC(=O)c4cc5ccccc5o4)cc3n2)cc1	x	1.3%[46.1 µM]	x	x	x
COCc1cc(N2CCN(c3ccccc3F)CC2)nc(-c2ccccc2)n1	15.2%[46.1 µM]	-2.2%	-18.1	-0.5%	10.8
COc1ccc(C(=O)CCc2ccccc2)cc1	x	x	116.8*	53.5%	42.7*
